Experimental data taken from PubChem BioAssay.
Calls of active or inactive are those of the source. Unless noted, no rule for the calls is given here.

Tests used:
[1] = compound effects on lung adenocarcinoma cell viability – A549, calcein-AM fluorescence, 48 h, basal, profiling panel (AID 1162); conditions: higher = more signal; also: test concentration not given here
[2] = compound effects on differentiated 3T3-L1 adipocyte viability – cell-based, 3T3-L1 adipocytes, calcein-AM fluorescence, 48 h, basal, profiling panel (AID 1163); conditions: 3T3-L1 adipocytes viability, higher = more signal; also: test concentration not given here
[3] = compound effects on hepatocellular carcinoma cell viability – HepG2, calcein-AM fluorescence, 48 h, basal, profiling panel (AID 1164); conditions: higher = more signal; also: test concentration not given here
[4] = compound effects on multiple myeloma cell viability – MM1S, calcein-AM fluorescence, 48 h, basal, profiling panel (AID 1165); conditions: higher = more signal; also: test concentration not given here
[5] = calcein-AM signal in unstimulated myeloma cells – cell-based, calcein-AM fluorescence, 48 h, PK04 Diversity Set, profiling panel (AID 1166); conditions: RPMI8226 myeloma viability, higher = more signal;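 also: cells grown under basal conditions without added stimulus; test concentration not given here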
[6] = JC-1 mitochondrial signal, unstimulated HepG2 cells – cell-based, JC-1 fluorescence, 24 h, 100 nL compound, profiling panel (AID 1167); conditions: HepG2 mitochondrial potential, higher = more signal; also: test concentration not given here
[7] = JC-1 mitochondrial signal, unstimulated adipocytes – cell-based, JC-1 fluorescence, 3T3-L1 adipocytes, 24 h, 100 nL compound, profiling panel (AID 1168); conditions: JC-1 mitochondrial fluorescence, higher = more signal, called active from +8 up or from −8 down; also: test concentration not given here
[8] = JC-1 mitochondrial signal, unstimulated myeloma cells – cell-based, JC-1 fluorescence, RPMI8226, 24 h, 100 nL compound, profiling panel (AID 1169); conditions: JC-1 mitochondrial potential fluorescence, higher = more signal; also: test concentration not given here
[9] = JC-1 mitochondrial signal, unstimulated MM1S myeloma – cell-based, JC-1 fluorescence, 24 h, 100 nL compound, profiling panel (AID 1170); conditions: MM1S mitochondrial potential, higher = more signal; also: test concentration not given here
[10] = resazurin metabolic signal in A549 cells – cell-based, resazurin fluorescence, 24 h, PK04 Diversity Set, profiling panel (AID 1171); conditions: A549 viability, higher = more signal, called active from +8 up or from −8 down; also: test concentration not given here
[11] = resazurin metabolic signal in HepG2 cells – cell-based, resazurin fluorescence, 24 h, PK04 Diversity Set, profiling panel (AID 1172); conditions: HepG2 viability, higher = more signal; also: test concentration not given here
[12] = budding yeast growth changes without added modifier – OD600, strain BY4716, 24 h, basal condition, primary screen (AID 1173); conditions: S. cerevisiae BY4716 growth, OD600, 24 h; higher = more signal, called active from +8 up or from −8 down
[13] = viability profiling in MM1S myeloma cells – cell-based, resazurin fluorescence, basal, 24 h, PK04 Diversity Set, profiling panel (AID 1174); conditions: higher = more signal, called active from +8 up or from −8 down; also: test concentration not given here
[14] = biological target: Dihydroorotate dehydrogenase (quinone), mitochondrial (Plasmodium falciparum (isolate 3D7)) (UniProt Q08210); assay: inhibition of P. falciparum DHODH – biochemical, C-terminal His tag, absorbance 600 nm, primary screen (AID 1175); conditions: PfDHODH enzyme, DCIP absorbance 600 nm; higher = more signal, called active from +8 up or from −8 down;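 also: recombinant parasite enzyme with a five histidine tag at its C terminus; test concentration not given here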
Chain of Dihydroorotate dehydrogenase (quinone), mitochondrial (Plasmodium falciparum (isolate 3D7)) (Q08210 whole entry, looked up): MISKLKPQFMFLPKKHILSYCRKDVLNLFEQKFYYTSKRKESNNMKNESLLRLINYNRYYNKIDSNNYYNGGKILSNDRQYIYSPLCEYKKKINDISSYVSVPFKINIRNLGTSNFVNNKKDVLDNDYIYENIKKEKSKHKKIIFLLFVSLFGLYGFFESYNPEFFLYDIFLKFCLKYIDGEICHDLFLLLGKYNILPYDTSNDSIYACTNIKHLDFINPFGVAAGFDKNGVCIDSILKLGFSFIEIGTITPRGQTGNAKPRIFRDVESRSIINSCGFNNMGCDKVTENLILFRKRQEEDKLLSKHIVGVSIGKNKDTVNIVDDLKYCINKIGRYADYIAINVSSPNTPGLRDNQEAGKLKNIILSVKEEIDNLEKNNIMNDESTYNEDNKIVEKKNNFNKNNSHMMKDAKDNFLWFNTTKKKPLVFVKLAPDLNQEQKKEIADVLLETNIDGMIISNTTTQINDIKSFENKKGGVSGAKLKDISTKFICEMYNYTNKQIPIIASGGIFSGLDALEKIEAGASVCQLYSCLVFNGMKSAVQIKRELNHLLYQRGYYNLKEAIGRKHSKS

[15] = inhibition of PAO1 biofilm formation – strain PAO1, LB-PBS medium, absorbance 600 nm, primary screen (AID 1176); also: test concentration not given here; conditions: P. aeruginosa PAO1 growth/biofilm, A600, 12 h; higher = more signal
[16] = growth modulation of vineyard yeast isolate – strain RM11-1a, OD600, basal, 24 h, primary screen (AID 1177);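 also: cultures grown under basal conditions with no added stressor; test concentration not given here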; conditions: S. cerevisiae RM11-1a growth, OD600, 24 h; higher = more signal, called active from +8 up or from −8 down
[17] = growth of efflux-deficient E. coli DRC39 – strain DRC39, OD650, 24 h, E. coli filamentation inducers, primary screen (AID 1178);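 also: growth measured as culture turbidity by optical density at 650 nm; test concentration not given here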; conditions: E. coli DRC39 acrAB, higher = more signal, called active from +8 up or from −8 down
[18] = growth of efflux-deficient E. coli DRC39 – strain DRC39, OD650, 48 h, E. coli filamentation inducers, primary screen (AID 1179);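 also: screen aims at cell division blockers that make cells filament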; conditions: E. coli DRC39 delta-acrAB growth, higher = more signal, called active from +8 up or from −8 down
[19] = viability profiling in RPMI8226 myeloma cells – cell-based, resazurin fluorescence, basal, 24 h, PK04 Diversity Set, profiling panel (AID 1180); conditions: higher = more signal;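 also: RPMI8826 multiple myeloma cell line at 5000 cells per well; test concentration not given here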
[20] = biological target: E3 ubiquitin-protein ligase XIAP (Homo sapiens) (UniProt P98170); assay: small molecules binding XIAP protein – biophysical, small-molecule microarray, fluorescence 635 nm, primary screen (AID 1181); conditions: higher = more signal;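 also: score merges 667 nm emission and signal to noise over triplicate slides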
Chain of E3 ubiquitin-protein ligase XIAP (Homo sapiens) (P98170 whole entry, looked up): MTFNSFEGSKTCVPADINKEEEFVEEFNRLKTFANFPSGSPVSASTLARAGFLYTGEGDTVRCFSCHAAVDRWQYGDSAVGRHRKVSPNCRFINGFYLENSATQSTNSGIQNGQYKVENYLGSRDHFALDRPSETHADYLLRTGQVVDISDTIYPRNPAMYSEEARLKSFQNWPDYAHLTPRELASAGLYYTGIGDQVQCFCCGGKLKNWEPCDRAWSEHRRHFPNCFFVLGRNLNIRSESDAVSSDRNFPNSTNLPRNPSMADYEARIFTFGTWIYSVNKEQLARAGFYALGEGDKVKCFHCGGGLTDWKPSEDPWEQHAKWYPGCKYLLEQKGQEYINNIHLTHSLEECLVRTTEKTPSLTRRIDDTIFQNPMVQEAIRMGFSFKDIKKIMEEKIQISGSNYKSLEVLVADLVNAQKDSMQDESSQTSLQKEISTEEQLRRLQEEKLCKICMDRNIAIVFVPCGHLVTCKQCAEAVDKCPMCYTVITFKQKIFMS

Compound	z-score [1]	z-score [2]	z-score [3]	z-score [4]	z-score [5]	z-score [6]	z-score [7]	z-score [8]	z-score [9]	z-score [10]	z-score [11]	z-score [12]	z-score [13]	composite z-score [14]	z-score [15]	z-score [16]	z-score [17]	z-score [18]	z-score [19]	composite z-score [20]
NC(=O)[C@H]1[C@@H]2C(=O)O[C@@H](c3ccccc3)[C@@H](c3ccccc3)N2[C@@H](c2ccc(OCCO)cc2)[C@]12C(=O)Nc1ccc(C#CCCO)cc12	0.0067	0.272	0.456	0.227	0.167	-0.202	-0.383 (inactive)	-0.398	-1.18	-0.0196 (inactive)	-0.0423	0.704 (inactive)	-0.245 (inactive)	-0.624 (inactive)	0.35 (inactive)	1.78 (inactive)	-0.0157 (inactive)	0.0992 (inactive)	-0.169	-0.0884
CC#CCO[Si](C#Cc1ccccc1)(C(C)C)C(C)C	-0.511	-0.458	-0.175	-0.806	-1.83	-1.51	-0.628 (inactive)	-0.845	-1.3	-0.537 (inactive)	-0.112	-15.6 (active)	-0.632 (inactive)	0.108 (inactive)	0.219 (inactive)	0.201 (inactive)	-0.244 (inactive)	-0.032 (inactive)	-0.67	-0.127
CC(CO)N1C(=O)[C@]2(C)C3C(=O)OCCC/C=C\[C@H]3OC23C=CCN(c2ccc(Cl)cc2)C(=O)[C@@H]13 (stereo not given in full)	0.592	-0.329	0.94	1.77	0.202	1.19	0.204 (inactive)	-0.765	-0.302	-0.0794 (inactive)	-0.342	0.317 (inactive)	0.28 (inactive)	-0.924 (inactive)	-0.264 (inactive)	-0.354 (inactive)	0.351 (inactive)	0.779 (inactive)	0.499	0.834
COc1ccc(C(=O)Nc2ccc(CN3C(=O)[C@]4(O[C@H](CC(=O)N5Cc6ccccc6C[C@H]5CO)[C@@H]([Si](C)(C)c5ccc(OC)cc5)[C@@H]4C)c4ccccc43)cc2)cc1	-0.513	1.56	0.349	-1.6	-0.786	0.705	-0.212 (inactive)	-0.7	-0.911	-1.96 (inactive)	-1.61	0.496 (inactive)	-1.13 (inactive)	-2.72 (inactive)	0.0002 (inactive)	2.48 (inactive)	-1.14 (inactive)	-1.09 (inactive)	-0.839	-0.239
C=CCC(OC(C)=O)[C@@H]1[C@@H](N(Cc2cc3ccccc3o2)C(=O)Cc2ccc(F)cc2)c2cc(OCCCO)ccc2N1C(=O)Cc1ccc2ccccc2c1 (stereo not given in full)	0.181	-0.136	0.766	-0.082	-0.759	1.22	-0.683 (inactive)	-0.311	1.19	0.0336 (inactive)	0.278	-0.0417 (inactive)	0.72 (inactive)	-13.4 (active)	0.526 (inactive)	-0.146 (inactive)	-1 (inactive)	-0.861 (inactive)	0.189	0.109
O=C(c1ccccc1)N1C(=O)[C@]2(Cc3ccccc31)N=C(c1ccc(OCCCO)cc1)O[C@@H]2c1ccccc1	-1.84	0.736	-2.44	-3.55	-4.35	-2.26	-0.0262 (inactive)	-1.18	-2.17	-2.83 (inactive)	-2.28	0.964 (inactive)	-5.95 (inactive)	0.934 (inactive)	1.82 (inactive)	2.14 (inactive)	-0.18 (inactive)	-1.01 (inactive)	-5.46	0.233
COCCOC(=O)N1C(=O)[C@@]2(c3cc(C#CCC(C(=O)OC)C(=O)OC)ccc31)[C@H](c1ccc(OCCO)cc1)N1[C@H](c3ccccc3)[C@H](c3ccccc3)OC(=O)[C@H]1[C@@H]2C(=O)N1CCc2cc(OC)c(OC)cc2C1	1.05	-0.0617	0.0859	-1.04	-0.467	0.363	1.37 (inactive)	-0.262	-1.21	0.0243 (inactive)	0.125	2.56 (inactive)	0.26 (inactive)	-0.523 (inactive)	2.25 (inactive)	3.32 (inactive)	0.301 (inactive)	0.294 (inactive)	0.504	0.112
CCOC(=O)C[C@H]1[C@H](OC(=O)Cc2ccc3c(c2)OCO3)[C@@H](NC(=O)C2CCCCC2)c2cc(OCCCO)ccc2N1C(=O)c1ccccc1	1.99	-0.193	-0.0568	0.567	-0.354	1.69	0.247 (inactive)	0.0348	0.137	0.745 (inactive)	-0.215	0.149 (inactive)	0.327 (inactive)	0.108 (inactive)	0.407 (inactive)	0.0834 (inactive)	1.39 (inactive)	1.37 (inactive)	0.3	-0.173
[N-]=[N+]=Nc1ccccc1C[C@]1(C(=O)NCCN2CCOCC2)COC(c2ccc(OCCCO)cc2)=N1	1.84	0.0471	1.31	0.534	0.586	0.157	0.959 (inactive)	-0.264	-0.422	0.887 (inactive)	1.14	-1.84 (inactive)	0.892 (inactive)	0.137 (inactive)	0.289 (inactive)	-0.71 (inactive)	0.947 (inactive)	0.361 (inactive)	1.13	-0.237
C=CCNC(=O)[C@@H]1[C@H]2C(=O)O[C@H](c3ccccc3)[C@H](c3ccccc3)N2[C@H](c2ccccc2OCCO)[C@@]12C(=O)N(C(=O)OCCOC)c1ccc(C#CC3(O)CCCCCC3)cc12	-0.21	1.21	-1.27	-2.55	-3.61	-0.746	-0.389 (inactive)	-0.816	-0.761	-0.628 (inactive)	-0.405	0.605 (inactive)	-2.57 (inactive)	-1.91 (inactive)	2.12 (inactive)	0.766 (inactive)	0.0265 (inactive)	-0.609 (inactive)	-3.27	0.133
C=C(C(=O)CC[C@H](OC(=O)c1ccccc1-c1ccccc1C(=O)O)c1cccc(OCCO)c1)C(C)C	-0.613	0.422	-0.502	-3.07	-1.52	-1.68	-0.156 (inactive)	0.248	0.618	-0.701 (inactive)	-0.862	-0.907 (inactive)	-0.69 (inactive)	-0.23 (inactive)	0.804 (inactive)	-0.427 (inactive)	-1.08 (inactive)	-1.03 (inactive)	-0.69	0.0617
[N-]=[N+]=Nc1ccccc1C[C@]1(C(=O)NCC(O)CO)COC(c2ccc(OCCCO)cc2)=N1 (stereo not given in full)	0.67	1.11	0.409	0.195	-0.0237	0.244	-0.257 (inactive)	-0.847	0.639	0.837 (inactive)	0.586	-0.226 (inactive)	0.303 (inactive)	1 (inactive)	1.19 (inactive)	1.73 (inactive)	0.87 (inactive)	-0.155 (inactive)	0.747	0.0449
COc1ccc(CCNC(=O)[C@@]2(c3ccc([N+](=O)[O-])cc3)CC(=O)N(C3CCCCC3)[C@@H]2c2ccc(CO)cc2)cc1	2.41	0.414	1.12	0.547	0.841	2.85	-0.171 (inactive)	0.562	0.954	1.28 (inactive)	0.159	-0.0229 (inactive)	-0.881 (inactive)	0.395 (inactive)	-0.342 (inactive)	1.14 (inactive)	0.914 (inactive)	0.686 (inactive)	0.556	-0.0333
CC(C)[Si]1(C(C)C)OCc2cc(-c3ccc(-c4ccc(Cl)c(Cl)c4)o3)nc(-c3ccccc3)c21	-0.715	0.369	-0.738	-1.77	-1.8	-1.18	-0.485 (inactive)	0.194	0.406	0.793 (inactive)	0.374	-0.981 (inactive)	0.797 (inactive)	0.107 (inactive)	0.374 (inactive)	-0.219 (inactive)	-0.28 (inactive)	-0.725 (inactive)	0.311	-0.031
COc1ccc([Si](C)(C)[C@@H]2[C@@H](CC(=O)N(CCO)Cc3ccccc3)O[C@]3(C(=O)N(Cc4cccc(N5CCCCC5=O)c4)c4ccccc43)[C@H]2C)cc1	-1.2	0.579	-2.56	-1.43	-3.89	0.56	1.15 (inactive)	-0.654	-1.26	-1.6 (inactive)	-0.369	0.594 (inactive)	-1.72 (inactive)	-1 (inactive)	1.63 (inactive)	2.63 (inactive)	0.899 (inactive)	0.246 (inactive)	-1.74	-0.138
COC(=O)[C@@]1(Cc2ccc(OC)cc2)[C@H]2c3cc(C(=O)N(C)C)n(Cc4ccc(OC(F)(F)F)cc4)c3C[C@H]2CN1C(=O)c1ccccc1	-1.34	-0.306	-0.77	-3.39	-4.11	-2.18	-0.922 (inactive)	-0.791	-2.79	-1.36 (inactive)	-0.409	0.633 (inactive)	-6.89 (inactive)	0.546 (inactive)	0.619 (inactive)	1.63 (inactive)	-0.728 (inactive)	-0.804 (inactive)	-3.56	0.422
C=C(COC)C(=O)CC[C@@H](OC(C)=O)c1cccc(OCCO)c1	0.851	0.617	-0.4	-3.46	-0.496	-0.0521	-0.196 (inactive)	0.0392	-0.274	0.387 (inactive)	-0.434	0.823 (inactive)	-0.0743 (inactive)	0.0704 (inactive)	-0.329 (inactive)	1.17 (inactive)	0.858 (inactive)	0.503 (inactive)	-0.929	-0.263
